# Laboratory results from PubChem BioAssay AID1159580 (chemical genetic matrix, 2015).
# “And” between values parts separate entries of the source, which are not always exact repeats. Identical values can stand only once. Hit rate of the full screen: of about 5,500 compounds, about 2,000 (36%) were called active. Not shown: some 18% with an inconclusive outcome. No stated cut-off is given here; in the data, active means normalized growth mostly below about 0.91 (no sharp cut-off); inconclusive means no clear call, values can overlap the other calls; inactive means mostly above about 0.92. Some of the results follow.
# Assay: chemical genetic growth profiling, strain panel (AID 1159580);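 further: tested at 20 µM; growth read once vehicle control cultures reached saturation at 30 °C; 1 = growth at the plate median or of vehicle wells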
# Conditions: S. cerevisiae deletion strains, growth OD
smiles,measurement,setting,value
CCC(Cc1c(I)cc(I)c(N)c1I)C(=O)O (stereo not given),normalized growth,"locus YAL013W, strain DEP1, stronger effect = lower value",0.979 (inactive)
same,normalized growth,"locus YAL021C, strain ccr4, stronger effect = lower value",0.934 (inactive)
same,normalized growth,"locus YAL026C, strain drs2, stronger effect = lower value",0.889 (active)
same,normalized growth,"locus YAL030W, strain snc1, stronger effect = lower value",0.945 (inactive)
same,normalized growth,"locus YBL061C, strain skt5, stronger effect = lower value",0.955 (inactive)
same,normalized growth,"locus YBR009C, strain hhf1, stronger effect = lower value",0.861 (active)
same,normalized growth,"locus YBR021W, strain FUR4, stronger effect = lower value",1.03 (inactive)
same,normalized growth,"locus YBR023C, strain chs3, stronger effect = lower value",0.935 (inactive)
same,normalized growth,"locus YBR171W, strain sec66, stronger effect = lower value",0.921 (inactive)
same,normalized growth,"locus YBR229C, strain ROT2, stronger effect = lower value",0.989 (inactive)
same,normalized growth,"locus YBR231C, strain swc5, stronger effect = lower value",0.977 (inactive)
same,normalized growth,"locus YBR279W, strain paf1, stronger effect = lower value",0.945 (inactive)
same,normalized growth,"locus YCL011C, strain gbp2, stronger effect = lower value",0.905 (active)
same,normalized growth,"locus YCL016C, strain dcc1, stronger effect = lower value",0.934 (inactive)
same,normalized growth,"locus YCL029C, strain bik1, stronger effect = lower value",0.997 (inactive)
same,normalized growth,"locus YCL069W, strain vba3, stronger effect = lower value",0.907 (active)
same,normalized growth,"locus YCR088W, strain abp1, stronger effect = lower value",0.935 (inactive)
same,normalized growth,"locus YDL005C, strain med2, stronger effect = lower value",0.95 (inactive)
same,normalized growth,"locus YDL035C, strain GPR1, stronger effect = lower value",1 (inactive)
same,normalized growth,"locus YDL040C, strain nat1, stronger effect = lower value",0.96 (inactive)
same,normalized growth,"locus YDL074C, strain BRE1, stronger effect = lower value",1.01 (inactive)
same,normalized growth,"locus YDL101C, strain DUN1, stronger effect = lower value",1.01 (inactive)
same,normalized growth,"locus YDL134C, strain PPH21, stronger effect = lower value",1.01 (inactive)
same,normalized growth,"locus YDL192W, strain arf1, stronger effect = lower value",0.997 (inactive)
same,normalized growth,"locus YDR001C, strain nth1, stronger effect = lower value",0.927 (inactive)
same,normalized growth,"locus YDR069C, strain doa4, stronger effect = lower value",0.951 (inactive)
same,normalized growth,"locus YDR101C, strain arx1, stronger effect = lower value",1 (inactive)
same,normalized growth,"locus YDR137W, strain rgp1, stronger effect = lower value",0.71 (active)
same,normalized growth,"locus YDR150W, strain NUM1, stronger effect = lower value",1.01 (inactive)
same,normalized growth,"locus YDR159W, strain sac3, stronger effect = lower value",0.895 (inactive)
same,normalized growth,"locus YDR162C, strain NBP2, stronger effect = lower value",0.982 (inactive)
same,normalized growth,"locus YDR195W, strain ref2",0.992 (inactive)
same,normalized growth,"locus YDR297W, strain sur2, stronger effect = lower value",0.954 (inactive)
same,normalized growth,"locus YDR318W, strain mcm21, stronger effect = lower value",1 (inactive)
same,normalized growth,"locus YDR334W, strain swr1, stronger effect = lower value",0.942 (inactive)
same,normalized growth,"locus YDR335W, strain msn5, stronger effect = lower value",0.947 (inactive)
same,normalized growth,"locus YDR388W, stronger effect = lower value",0.996 (inactive)
same,normalized growth,"locus YDR392W, strain spt3, stronger effect = lower value",0.711 (active)
same,normalized growth,"locus YDR502C, strain sam2, stronger effect = lower value",0.991 (inactive)
same,normalized growth,"locus YEL003W, strain gim4, stronger effect = lower value",0.934 (inactive)
same,normalized growth,"locus YEL037C, strain rad23, stronger effect = lower value",0.947 (inactive)
same,normalized growth,"locus YEL061C, strain CIN8 (second series), stronger effect = lower value",0.942 (inactive)
same,normalized growth,"locus YEL061C, strain CIN8, stronger effect = lower value",0.994 (inactive)
same,normalized growth,"locus YER015W, strain faa2, stronger effect = lower value",0.977 (inactive)
same,normalized growth,"locus YER016W, strain bim1, stronger effect = lower value",0.927 (inactive)
same,normalized growth,"locus YER110C, stronger effect = lower value",1 (inactive)
same,normalized growth,"locus YER111C, strain swi4, stronger effect = lower value",0.925 (inactive)
same,normalized growth,"locus YER155C, strain BEM2 (second series), stronger effect = lower value",0.94 (inactive)
same,normalized growth,"locus YER155C, strain BEM2, stronger effect = lower value",1 (inactive)
same,normalized growth,"locus YER167W, strain BCK2, stronger effect = lower value",0.998 (inactive)
same,normalized growth,"locus YFR010W, strain ubp6, stronger effect = lower value",0.985 (inactive)
same,normalized growth,"locus YGL078C, strain dbp3, stronger effect = lower value",0.997 (inactive)
same,normalized growth,"locus YGL086W, strain mad1, stronger effect = lower value",0.986 (inactive)
same,normalized growth,"locus YGL167C, strain pmr1, stronger effect = lower value",0.928 (inactive)
same,normalized growth,"locus YGL173C, strain kem1, stronger effect = lower value",0.936 (inactive)
same,normalized growth,"locus YGL227W, strain vid30, stronger effect = lower value",0.949 (inactive)
same,normalized growth,"locus YGL240W, strain doc1, stronger effect = lower value",0.99 (inactive)
same,normalized growth,"locus YGL248W, strain PDE1, stronger effect = lower value",1 (inactive)
same,normalized growth,"locus YGL253W, strain hxk2, stronger effect = lower value",0.921 (inactive)
same,normalized growth,"locus YGR078C, strain PAC10, stronger effect = lower value",1.01 (inactive)
same,normalized growth,"locus YGR135W, strain pre9, stronger effect = lower value",1 (inactive)
same,normalized growth,"locus YGR229C, strain SMI1, stronger effect = lower value",1.02 (inactive)
same,normalized growth,"locus YGR252W, strain gcn5, stronger effect = lower value",1.04 (inactive)
same,normalized growth,"locus YHR013C, strain ard1, stronger effect = lower value",0.852 (inactive)
same,normalized growth,"locus YHR027C, strain rpn1, stronger effect = lower value",0.927 (inactive)
same,normalized growth,"locus YHR030C, strain SLT2, stronger effect = lower value",1 (inactive) and 0.148 (active)
same,normalized growth,"locus YHR079C, strain IRE1 (second series), stronger effect = lower value",1 (inactive)
same,normalized growth,"locus YHR079C, strain IRE1, stronger effect = lower value",0.135 (active)
same,normalized growth,"locus YHR094C, strain hxt1, stronger effect = lower value",1 (inactive)
same,normalized growth,"locus YHR129C, strain ARP1, stronger effect = lower value",0.957 (inactive)
same,normalized growth,"locus YHR142W, strain chs7, stronger effect = lower value",0.912 (inactive)
same,normalized growth,"locus YHR200W, strain rpn10, stronger effect = lower value",1 (inactive)
same,normalized growth,"locus YIL066C, strain RNR3, stronger effect = lower value",1 (inactive)
same,normalized growth,"locus YIL073C, strain SPO22, stronger effect = lower value",1.04 (inactive)
same,normalized growth,"locus YIL125W, strain kgd1, stronger effect = lower value",0.992 (inactive)
same,normalized growth,"locus YIR030C, strain dcg1, stronger effect = lower value",0.996 (inactive)
same,normalized growth,"locus YJL092W, strain hpr5, stronger effect = lower value",0.942 (inactive)
same,normalized growth,"locus YJL095W, strain BCK1 (second series), stronger effect = lower value",0.959 (inactive)
same,normalized growth,"locus YJL095W, strain BCK1, stronger effect = lower value",0.993 (inactive) and 0.112 (active)
same,normalized growth,"locus YJL115W, strain asf1, stronger effect = lower value",0.954 (inactive)
same,normalized growth,"locus YJL129C, strain trk1, stronger effect = lower value",0.931 (inactive)
same,normalized growth,"locus YJL134W, strain LCB3, stronger effect = lower value",1 (inactive)
same,normalized growth,"locus YJL154C, strain vps35, stronger effect = lower value",0.935 (inactive)
same,normalized growth,"locus YJL164C, strain tpk1, stronger effect = lower value",0.903 (active)
same,normalized growth,"locus YJL166W, strain qcr8, stronger effect = lower value",0.949 (inactive)
same,normalized growth,"locus YJL168C, strain set2, stronger effect = lower value",0.999 (inactive)
same,normalized growth,"locus YJL187C, strain SWE1 (second series), stronger effect = lower value",1.01 (inactive)
same,normalized growth,"locus YJR043C, strain POL32, stronger effect = lower value",1.03 (inactive)
same,normalized growth,"locus YJR066W, strain TOR1, stronger effect = lower value",0.0664 (active)
same,normalized growth,"locus YJR075W, strain HOC1, stronger effect = lower value",1.02 (inactive)
